Screening results: PubChem BioAssay, NMMLSC
In the library only some 1.2% were active in any assay of this set; here they are far more common.
RGS8-Gao reg: regulators of human RGS8-Galphao interaction | response (percent of control binding), % at 10 µM | 0.34% of 220,000 active | multiplexed bead flow cytometry, RGS8-Galphao binding; actives lie on both sides | AID 1423; in the data active means response below about 60% or above about 140%; inactive means in between;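 further: Galphao activated as the GDP aluminium fluoride complex binding bead-coupled RGS8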
Target sequence (P09471 whole entry, looked up): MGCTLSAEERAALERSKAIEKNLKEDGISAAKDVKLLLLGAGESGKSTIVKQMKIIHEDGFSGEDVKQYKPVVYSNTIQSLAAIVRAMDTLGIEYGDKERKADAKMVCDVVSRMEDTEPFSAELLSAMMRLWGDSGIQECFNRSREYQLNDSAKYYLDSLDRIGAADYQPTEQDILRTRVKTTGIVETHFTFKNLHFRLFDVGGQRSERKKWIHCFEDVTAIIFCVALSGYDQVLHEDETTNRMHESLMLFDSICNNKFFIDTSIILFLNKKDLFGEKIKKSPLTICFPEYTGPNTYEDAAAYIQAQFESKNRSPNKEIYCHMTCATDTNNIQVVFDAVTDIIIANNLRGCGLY
Avidin bead fluor: compound fluoresces at 488/530 nm on avidin beads | AID 1775 | 0.38% of 220,000 active | fluorescence (KMESF) at 10 µM | compound fluorescence 488/530 nm, flow cytometry; active compounds read high; in the data active means fluorescence above about 47
RGS4-Gao reg: modulates binding of RGS4 to human Galphao; Multiplexed bead flow cytometry; actives lie on both sides; P09471; binding response (% of control), % at 10 µM; 0.33% of 220,000 active; in the data active means binding response below about 49% or above about 150%; inactive means in between;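 further: fluorescent Galphao activated with aluminum fluoride binding bead-coupled RGS4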
GSH bead fluor: GSH bead compound fluorescence profile; 0.25% of 190,000 active; AID 1776; fluorescence (KMESF) at 10 µM; GSH beads flow cytometry, compound fluorescence 488/530 nm; active compounds read high; in the data active means fluorescence above about 89;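 further: glutathione beads carrying GST-tagged Bcl family fusion proteins plus one bare bead set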
RGS16-Gao: regulators of human RGS16-Galphao interaction. 0.38% of 220,000 active. O15492+P09471. bead-based flow cytometry RGS16-Galphao binding, fluorescence; actives lie on both sides. binding response (% of control), % at 10 µM;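 further: Galphao activated by GDP with aluminum fluoride before binding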
RGS7-Gao reg: regulators of human RGS7-Galphao interaction | Multiplexed bead flow cytometry, RGS7-Galphao binding; actives lie on both sides | binding response (% of control), % at 10 µM | 0.35% of 220,000 active; in the data active means binding response below about 49% or above about 150%; inconclusive means no clear call, values can overlap the other calls; inactive means in between;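 further: fluorescent Galphao held in activated GDP-AlF4 state binding bead-coupled RGS7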
RGS-Gao: regulators of human RGS4-Galphao interaction. shares compounds with RGS16-Gao. RGS4–Galpha-o binding response, % at 10 µM. AID 1504. multiplexed bead flow cytometry, RGS–Galpha-o binding. 99% of 1,600 active;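 further: fluorescently labeled Galpha-o bound to GDP with aluminium fluoride binding biotinylated RGS beads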
Target sequence (P09471 whole entry, looked up): as above
Target sequence (P49798 whole entry, looked up): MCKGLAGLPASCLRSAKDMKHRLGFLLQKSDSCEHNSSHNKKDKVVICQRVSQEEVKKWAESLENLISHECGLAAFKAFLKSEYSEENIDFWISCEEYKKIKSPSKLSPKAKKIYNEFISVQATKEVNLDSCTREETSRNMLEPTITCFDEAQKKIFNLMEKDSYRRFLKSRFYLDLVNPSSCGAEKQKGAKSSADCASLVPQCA
Biotin-avidin: interferes with biotinylated probe binding to avidin beads; inhibition, % at 10 µM; shares compounds with RGS16-Gao; AID 1783; streptavidin beads, fluorescein-biotin binding, flow cytometry; 1,700 tested, under 10 active;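 active means inhibition above 50%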;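 further: median green fluorescence of gated singlet beads compared with DMSO control wells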
RGS8-Gao single: RGS8-Galphao interaction regulation, single point confirmation | binding response (% of control), % at 10 µM | shares compounds with RGS16-Gao | AID 1836 | 3% of 1,700 active | bead-based flow cytometry RGS8-Galphao binding, fluorescence; actives lie on both sides; in the data active means binding response below about 72% or above about 130%; inactive means in between;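 further: Galphao activated as GDP AlF4 complex before binding bead RGS8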
RGS7-Gao confirm: RGS7-Galphao interaction regulation, single point confirmation; shares compounds with RGS16-Gao; bead-based flow cytometry RGS7-Galphao binding; actives lie on both sides; response (percent of control binding), % at 10 µM; 7.8% of 1,700 active; in the data active means response below about 75% or above about 130%; inactive means in between;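 further: fluorescent Galphao activated with GDP and aluminum fluoride binding bead-coupled RGS7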
RGS16-Gao single: confirmation of regulators of human RGS16-Galphao interaction | shares compounds with RGS16-Gao | bead-based flow cytometry, RGS16-Galphao binding; actives lie on both sides | response (% of control binding), % at 10 µM | 4% of 1,700 active | AID 1838; in the data active means response below about 74% or above about 130%; inactive means in between;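 further: Galphao activated as the GDP aluminium fluoride complex binding bead-coupled RGS16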
RGS4-Gao confirm: RGS4-Galphao interaction regulation, single point confirmation | shares compounds with RGS16-Gao | RGS4-Galphao binding, multiplexed bead flow cytometry; actives lie on both sides | binding response (% of control), % at 10 µM | 4% of 1,700 active | AID 1840; in the data active means binding response below about 74% or above about 130%; inactive means in between
RGS19-Gao conf: confirmation of regulators of human RGS19-Galphao interaction. shares compounds with RGS16-Gao. bead-based flow cytometry RGS19-Galphao binding; actives lie on both sides. response (percent of control binding), % at 10 µM. 5% of 1,700 active; in the data active means response below about 50% or above about 160%; inactive means in between
Hits are given with their value; 0 = inactive; ? = inconclusive; - = no result given; [ ] = dose if it differs, or a comment. Unless noted, how the calls were made is not given here.

SMILES	RGS8-Gao reg	Avidin bead fluor	RGS4-Gao reg	GSH bead fluor	RGS16-Gao	RGS7-Gao reg	RGS-Gao	Biotin-avidin	RGS8-Gao single	RGS7-Gao confirm	RGS16-Gao single	RGS4-Gao confirm	RGS19-Gao conf
N#C/C(=C\c1ccc(N2CCOCC2)o1)C(=O)NCCc1ccccc1	0	0	0	0	0	0	-	-	-	-	-	-	-
O=C(COC(=O)C1COc2ccccc2O1)Nc1cccc(S(=O)(=O)N2CCCCC2)c1 (stereo not drawn)	0	0	0	0	0	0	-	-	-	-	-	-	-
O=S(=O)(c1ccc(F)cc1)N1CCC(N2CCCC2)CC1	0	88	0	0	0	162.9[activator]	107.3	-	-	-	-	-	-
COc1ccccc1Nc1nc(N)nc(CN2CCC(Cc3ccccc3)CC2)n1	165[activator]	0	178[activator]	0	0	162[activator]	-	0	0	0	0	0	0
Nc1ccc(-c2nc3ccc(N)cc3o2)cc1	47	0	0	0	0	1.9	50	0	0	0	0	0	0
O=C(Nc1ccc([N+](=O)[O-])cc1)c1cc2ccccc2nc1Cl	0	0	0	-	0	?	-	-	-	-	-	-	-
Nn1c(SCc2ccc(F)cc2)nnc1-c1ccncc1	0	0	0	-	0	?	-	-	-	-	-	-	-
O=C(c1cnccn1)N(Cc1cccs1)C1(C(=O)NC2CCCC2)CCCCC1	0	0	0	0	0	0	-	-	-	-	-	-	-
Cc1ccc(-c2cc(C(=O)N/N=C/c3ccco3)n[nH]2)s1	0	0	0	0	0	0	-	-	-	-	-	-	-
Cc1ccc(-n2c(SCC(=O)NCc3ccco3)nc3c([nH]c4ccccc43)c2=O)cc1	6.5	0	-3.0	0	-4.2	-10.8	-	0	0	0	0	0	0
N#CC1=C(N)N=C(SCc2ccccc2)C(C(N)=O)C12CCCCC2 (stereo not drawn)	142[activator]	0	0	0	0	0	108	-	-	-	-	-	-
Cc1ccc(C(=O)NC(O)C(Cl)Cl)cc1 (stereo not drawn)	0	0	161[activator]	0	175[activator]	0	-	0	0	0	0	0	0
c1ccc(-c2nccnc2-c2ccccc2)cc1	0	0	0	-	0	?	-	-	-	-	-	-	-
CC(=O)NC1(C(=O)O)CCCC1	0	0	0	-	0	?	-	-	-	-	-	-	-
CC(C)(C)NC(=O)c1cccc2c1OC(C)(C)C2	0	0	0	0	20.2	0	87.3	0	0	0	0	0	0
O=C(NCc1ccccc1)Nc1cccn(Cc2ccccc2Cl)c1=O	0	0	0	0	0	0	-	-	-	-	-	-	-
O=C(COC(=O)Cc1cccc(C(F)(F)F)c1)NC1CC1	11.8	0	15.6	0	6.5	12.1	-	0	0	0	0	0	0
Oc1ccc(N=Cc2ccc(O)c(O)c2)cc1	0	0	0	0	0	49	59	0	0	0	0	0	0
CC(C)C(=O)NC(=S)N(Cc1ccccc1)Cc1ccccc1	0	0	0	0	184[activator]	0	106	0	0	62	0	70	171[activator]
Cc1[nH]c2ccccc2c1/C=N/NC(=S)NC(C)C	0	0	0	0	0	176[activator]	125	0	0	259[activator]	149[activator]	184[activator]	230[activator]
Cc1nn(C)c(C(=O)N/N=C/c2cccc3ccccc23)c1Cl	38	0	28	0	0	28	-	0	0	0	0	0	0
O=C(CSc1ccc2ccccc2n1)c1ccccc1	0	0	0	-	0	?	-	-	-	-	-	-	-
COC(=O)c1sc(-c2cccs2)cc1N	0	50	173[activator]	-	0	?	-	0	0	0	0	0	0
COc1ccc(C(=O)Nc2c(C(C)(C)C)nn(C)c2C(C)(C)C)cc1	0	0	0	-	0	?	-	-	-	-	-	-	-
O=C(COC(=O)c1ccc2[nH]c3c(c2c1)CCCC3)Nc1ccccc1Cl	0	0	0	0	0	0	-	-	-	-	-	-	-
SMILES	RGS8-Gao reg	Avidin bead fluor	RGS4-Gao reg	GSH bead fluor	RGS16-Gao	RGS7-Gao reg	RGS-Gao	Biotin-avidin	RGS8-Gao single	RGS7-Gao confirm	RGS16-Gao single	RGS4-Gao confirm	RGS19-Gao conf
Cc1csc(NC(=O)c2ccco2)n1	0	0	0	0	0	0	-	-	-	-	-	-	-
CCOC(=O)Nc1c(Cl)n(C)c(=O)n(C)c1=O	0	0	0	-	0	?	-	-	-	-	-	-	-
COC(=O)CNC(=O)CN1c2cccc3cccc(c23)S1(=O)=O	0	0	0	0	0	0	-	-	-	-	-	-	-
CNc1nnc(Sc2ncccc2[N+](=O)[O-])s1	0	0	0	-	0	?	-	-	-	-	-	-	-
COc1ccc(-n2nc(C(=O)NCC(=O)N3CCN(c4ccccn4)CC3)c3ccccc3c2=O)cc1Cl	0	0	0	0	0	0	-	-	-	-	-	-	-
CCOC(=O)N/N=C(\C)c1ccc(-n2cnnn2)cc1	0	0	0	0	0	0	-	-	-	-	-	-	-
COC(=O)c1ccc(Cl)c(NC(=O)NC23CC4CC(CC(C4)C2)C3)c1	0	0	0	0	0	0	-	-	-	-	-	-	-
CCn1nnnc1NCc1ccc(N2CCCC2)cc1	0	0	35	0	0	0	-	0	0	0	0	0	0
O=C(NCc1ccccn1)c1nc(-c2ccc(C(F)(F)F)cc2)no1	0	0	0	0	0	0	-	-	-	-	-	-	-
Cc1nc2sccc2c(=O)n1N	0	0	0	0	0	0	-	-	-	-	-	-	-
COc1ccc(-c2nc(-n3c(C)c(C(C)=O)c(C(C)=O)c3C)sc2C)cc1	56	0	47	0	0	44	-	0	0	0	0	0	0
O=C(O)c1ccccc1C(=O)NCC(O)COc1ccc(Cl)cc1 (stereo not drawn)	0	0	0	-	0	?	-	-	-	-	-	-	-
O=C(Cn1nnc(-c2cc(C(F)(F)F)cc(C(F)(F)F)c2)n1)NNC(=S)Nc1ccc(Cl)cc1	145[activator]	0	185[activator]	-	0	?	-	0	0	0	0	0	0
Cc1c(NC(=S)NC(=O)C2CCCCC2)c(=O)n(-c2ccccc2)n1C	17	0	7.8	0	13	15	-	0	0	67	0	0	0
CC1CCCC(C)N1c1nnc(N)s1 (stereo not drawn)	57	0	0	0	20	0	53	0	0	0	0	0	0
